In PubChem BioAssay AID1159580 (chemical genetic matrix, 2015):
“And” between values parts separate entries of the source, which are not always exact repeats. Equal entries are not always repeated. About 2,000 (36%) of roughly 5,500 compounds were called active. Inconclusive results (about 18%) are left out. Cut-off read from the data, not from the text of the source: active = normalized growth mostly below about 0.91 (no sharp cut-off); inconclusive = no clear call, values can overlap the other calls; inactive = mostly above about 0.92. The list shows a part of the results.

Test: chemical genetic growth profiling, strain panel (AID 1159580);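 note: tested at 20 µM; growth read once vehicle control cultures reached saturation at 30 °C; 1 = growth at the plate median or of vehicle wells; lower values mean less growth of the strain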
Conditions: growth OD

Measured: normalized growth

NC(=O)c1cnccn1
inactive: S. cerevisiae deletion strains, locus YJR075W, strain HOC1, active compounds read low 1.03 | S. cerevisiae deletion strains, locus YKL009W, strain mrt4, active compounds read low 1.02 | S. cerevisiae deletion strains, locus YKL068W, active compounds read low 1 | S. cerevisiae deletion strains, locus YKL085W, strain MDH1 (second series), active compounds read low 1.01 | S. cerevisiae deletion strains, locus YKL085W, strain MDH1, active compounds read low 1.01 | S. cerevisiae deletion strains, locus YKL160W, strain elf1, active compounds read low 0.967 | S. cerevisiae deletion strains, locus YKL190W, strain CNB1, active compounds read low 1.01 | S. cerevisiae deletion strains, locus YKR001C, strain vps1, active compounds read low 0.999 | S. cerevisiae deletion strains, locus YKR026C, strain gcn3, active compounds read low 0.992 | S. cerevisiae deletion strains, locus YKR091W, strain srl3, active compounds read low 0.99 | S. cerevisiae deletion strains, locus YLL001W, strain dnm1, active compounds read low 0.955 | S. cerevisiae deletion strains, locus YLL026W, active compounds read low 0.979 | S. cerevisiae deletion strains, locus YLL041C, strain sdh2, active compounds read low 0.993 | S. cerevisiae deletion strains, locus YLR027C, strain aat2, active compounds read low 0.976 | S. cerevisiae deletion strains, locus YLR039C, strain RIC1, active compounds read low 1.05 | S. cerevisiae deletion strains, locus YLR058C, strain SHM2, active compounds read low 1 | S. cerevisiae deletion strains, locus YLR102C, strain apc9, active compounds read low 0.999 | S. cerevisiae deletion strains, locus YLR113W, strain HOG1, active compounds read low 0.99 | S. cerevisiae deletion strains, locus YLR221C, strain rsa3, active compounds read low 1.01 | S. cerevisiae deletion strains, locus YLR258W, strain gsy2, active compounds read low 1.01 | S. cerevisiae deletion strains, locus YLR262C, strain YPT6 (second series), active compounds read low 0.965 | S. cerevisiae deletion strains, locus YLR262C, strain YPT6, active compounds read low 0.979 | S. cerevisiae deletion strains, locus YLR268W, strain sec22, active compounds read low 1.05 | S. cerevisiae deletion strains, locus YLR320W, strain mms22, active compounds read low 0.981 | S. cerevisiae deletion strains, locus YLR330W, strain CHS5, active compounds read low 1.01 | S. cerevisiae deletion strains, locus YLR342W, strain FKS1 (second series), active compounds read low 1.02 | S. cerevisiae deletion strains, locus YLR342W, strain FKS1, active compounds read low 0.968 | S. cerevisiae deletion strains, locus YLR357W, strain rsc2, active compounds read low 0.967 | S. cerevisiae deletion strains, locus YLR370C, strain arc18, active compounds read low 0.999 | S. cerevisiae deletion strains, locus YLR371W, strain rom2, active compounds read low 1.01 | S. cerevisiae deletion strains, locus YLR384C, strain iki3, active compounds read low 0.977 | S. cerevisiae deletion strains, locus YLR418C, strain cdc73, active compounds read low 1 | S. cerevisiae deletion strains, locus YML016C, strain PPZ1, active compounds read low 1 | S. cerevisiae deletion strains, locus YML032C, strain rad52, active compounds read low 1.02 | S. cerevisiae deletion strains, locus YML120C, strain ndi1, active compounds read low 0.98 | S. cerevisiae deletion strains, locus YML124C, strain tub3, active compounds read low 0.998 | S. cerevisiae deletion strains, locus YMR058W, strain fet3, active compounds read low 0.98 | S. cerevisiae deletion strains, locus YMR078C, strain ctf18, active compounds read low 1 | S. cerevisiae deletion strains, locus YMR125W, strain sto1, active compounds read low 0.999 | S. cerevisiae deletion strains, locus YMR129W, active compounds read low 0.993 | S. cerevisiae deletion strains, locus YMR205C, strain PFK2, active compounds read low 0.998 | S. cerevisiae deletion strains, locus YMR223W, strain ubp8, active compounds read low 0.985 | S. cerevisiae deletion strains, locus YMR231W, strain pep5, active compounds read low 0.982 | S. cerevisiae deletion strains, locus YMR307W, strain GAS1, active compounds read low 1.01 | S. cerevisiae deletion strains, locus YNL067W, strain RPL9B, active compounds read low 1 | S. cerevisiae deletion strains, locus YNL071W, strain lat1, active compounds read low 1.01 | S. cerevisiae deletion strains, locus YNL128W, strain TEP1, active compounds read low 1.02 | S. cerevisiae deletion strains, locus YNL153C, strain GIM3, active compounds read low 1 | S. cerevisiae deletion strains, locus YNL175C, strain NOP13, active compounds read low 1 | S. cerevisiae deletion strains, locus YNL183C, strain NPR1, active compounds read low 0.998 | S. cerevisiae deletion strains, locus YNL197C, strain WHI3, active compounds read low 0.995 | S. cerevisiae deletion strains, locus YNL209W, strain ssb2, active compounds read low 1 | S. cerevisiae deletion strains, locus YNL224C, strain SQS1, active compounds read low 0.991 | S. cerevisiae deletion strains, locus YNL233W, strain BNI4, active compounds read low 1.01 | S. cerevisiae deletion strains, locus YNL248C, strain rpa49, active compounds read low 1.01 | S. cerevisiae deletion strains, locus YNL250W, strain rad50, active compounds read low 0.998 | S. cerevisiae deletion strains, locus YNL271C, strain bni1, active compounds read low 1 | S. cerevisiae deletion strains, locus YNL298W, strain CLA4, active compounds read low 0.997 | S. cerevisiae deletion strains, locus YNL307C, strain MCK1, active compounds read low 1.01 | S. cerevisiae deletion strains, locus YNL322C, strain KRE1 (second series), active compounds read low 0.984 | S. cerevisiae deletion strains, locus YNR049C, strain mso1, active compounds read low 0.998 | S. cerevisiae deletion strains, locus YNR052C, strain pop2, active compounds read low 0.99 | S. cerevisiae deletion strains, locus YOL006C, strain TOP1, active compounds read low 0.999 | S. cerevisiae deletion strains, locus YOL012C, strain htz1 1.57 | S. cerevisiae deletion strains, locus YOL147C, strain pex11, active compounds read low 1 | S. cerevisiae deletion strains, locus YOR001W, strain rrp6, active compounds read low 0.983 | S. cerevisiae deletion strains, locus YOR061W, strain CKA2, active compounds read low 1 | S. cerevisiae deletion strains, locus YOR069W, strain VPS5, active compounds read low 1.01 | S. cerevisiae deletion strains, locus YOR070C, strain gyp1, active compounds read low 1 | S. cerevisiae deletion strains, locus YOR080W, strain dia2, active compounds read low 0.978 | S. cerevisiae deletion strains, locus YOR083W, strain WHI5 (second series), active compounds read low 1.02 | S. cerevisiae deletion strains, locus YOR083W, strain WHI5, active compounds read low 0.955 | S. cerevisiae deletion strains, locus YOR106W, strain vam3, active compounds read low 0.992 | S. cerevisiae deletion strains, locus YOR136W, strain idh2, active compounds read low 0.988 | S. cerevisiae deletion strains, locus YOR144C, strain elg1, active compounds read low 1 | S. cerevisiae deletion strains, locus YOR184W, strain ser1, active compounds read low 1 | S. cerevisiae deletion strains, locus YOR231W, strain MKK1, active compounds read low 1 | S. cerevisiae deletion strains, locus YOR265W, strain rbl2, active compounds read low 0.985 | S. cerevisiae deletion strains, locus YOR270C, strain vph1, active compounds read low 1.02 | S. cerevisiae deletion strains, locus YOR290C, strain snf2, active compounds read low 1.02 | S. cerevisiae deletion strains, locus YOR316C, strain cot1, active compounds read low 1.01 | S. cerevisiae deletion strains, locus YPL051W, strain arl3, active compounds read low 0.993 | S. cerevisiae deletion strains, locus YPL055C, strain LGE1, active compounds read low 0.976 and 0.968 | S. cerevisiae deletion strains, locus YPL078C, strain atp4, active compounds read low 0.957 | S. cerevisiae deletion strains, locus YPL106C, strain sse1, active compounds read low 0.97 | S. cerevisiae deletion strains, locus YPL240C, strain hsp82, active compounds read low 0.979 | S. cerevisiae deletion strains, locus YPL241C, strain CIN2, active compounds read low 1.01 | S. cerevisiae deletion strains, locus YPL256C, strain CLN2, active compounds read low 1.02 | S. cerevisiae deletion strains, locus YPR119W, strain clb2, active compounds read low 1.01 | S. cerevisiae deletion strains, locus YPR141C, strain kar3, active compounds read low 0.993 | S. cerevisiae deletion strains, locus YPR163C, strain tif3, active compounds read low 1.01 | S. cerevisiae deletion strains, locus YPR167C, strain met16, active compounds read low 1.01 | S. cerevisiae deletion strains, strain wtn01, active compounds read low 1 | S. cerevisiae strains, strain wild type, active compounds read low 1.01
